# Shown are actives, neighbours in structure and some others; about 8% of the full set was active somewhere.
# ELG1 repair inh: qHTS screen for small molecules that inhibit ELG1-dependent DNA repair in human embryonic kidney (HEK293T) cells expressing luciferase-tagged ELG1 | actives 2.3% (n = 330,000) | Potency, µM (titrated, usually from 46.1 µM), without a hit: at the highest dose activity change, negative = inhibition, hits mostly inhibitors | HEK293T ELG1-luciferase reporter, luminescence, 16 h; DNA damage induced by 5-fluorouridine; further: potency means the concentration at half of the fitted maximal effect; nearly all actives have a fitted effect of over 55% in size
#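 DMSO vehicle served as the neutral condition. Each well held 2,000 cells given 5-fluorouridine plus compound; after 16 hr at 37 °C/5% CO2, ONE-Glo was added and luciferase measured 30 min later.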
# RORgamma inh: qHTS for inhibitors of ROR gamma transcriptional activity. Drosophila S2 Gal4-RORgamma UAS-luciferase reporter, 20 h. Potency, µM (top dose mostly 53.6 µM), inactives show at the top dose activity change, negative = inhibition, usual class: inhibitors. actives 5.4% (n = 310,000). AID 2551, 2010; further: potency means the concentration at half of the fitted maximal effect; nearly all actives have a fitted effect of over 60% in size
# Target sequence (P51450 whole entry, looked up, the tested form may be a part): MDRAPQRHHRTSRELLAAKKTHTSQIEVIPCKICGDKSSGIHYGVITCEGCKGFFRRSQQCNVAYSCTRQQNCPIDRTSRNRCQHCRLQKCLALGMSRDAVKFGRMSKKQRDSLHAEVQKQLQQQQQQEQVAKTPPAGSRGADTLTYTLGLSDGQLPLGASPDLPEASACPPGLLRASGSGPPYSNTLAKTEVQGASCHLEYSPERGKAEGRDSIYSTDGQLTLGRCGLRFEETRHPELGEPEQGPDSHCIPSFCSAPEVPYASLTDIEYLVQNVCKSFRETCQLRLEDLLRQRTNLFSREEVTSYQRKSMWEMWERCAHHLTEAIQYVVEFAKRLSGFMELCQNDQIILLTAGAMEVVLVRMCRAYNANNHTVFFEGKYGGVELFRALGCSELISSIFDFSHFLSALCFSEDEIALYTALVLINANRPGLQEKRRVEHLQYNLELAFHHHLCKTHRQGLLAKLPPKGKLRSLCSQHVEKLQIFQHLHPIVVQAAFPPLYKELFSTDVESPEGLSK
#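 Compounds are pin-transferred onto Drosophila Schneider cells expressing a copper-inducible Gal4–ROR gamma transactivation domain fusion. After 1 hr, copper sulfate is added to 700 uM final; luciferase is read 20 hr later.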
# FBPA coupling cs: qHTS Assay for Inhibitors of Fructose-1,6-bisphosphate Aldolase from Giardia Lamblia: Coupling assay counterscreen. activity change, negative = inhibition, % at 58.2 µM, hits read low. coupling enzyme system counterscreen, AmpLite Red fluorescence. actives 0.67% (n = 290,000). AID 2472, 2010; in the data active means activity change below about -30%
#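 Counterscreen lacking aldolase: glyceraldehyde-3-phosphate coupling-enzyme reagent preincubated 10 min at RT with compound (at 57.5 uM final), then substrate/coupling system with AmpLite Red added; fluorescence read at 525/598 nm after 20 min RT.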
# TSHR antag: Antagonists of the Thyroid Stimulating Hormone Receptor: HTS campaign | activity change, negative = inhibition, % at 11.5 µM | actives 0.2% (n = 330,000) | Thyrotropin receptor (Homo sapiens), P16473 | TSHR-expressing cells, TSH-stimulated cAMP HTRF, 2 h; stronger effect = lower value;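 active means activity change below a set negative limit, meaning inhibition stronger than a set level, cut at about -70% in these data; inconclusive means activity change between two set negative limits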
#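 Read-out is FRET at 665 nm (cryptate excitation 337 nm) from a cryptate-tagged anti-cAMP antibody, competed by cell cAMP against cAMP-d2. Compounds are tested on freshly harvested TSHR cells challenged with 4nM TSH (EC80) for 2 hours at 37 deg C.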
# VP16 counter: VP16 counterscreen qHTS for inhibitors of ROR gamma transcriptional activity | Drosophila S2 Gal4-VP16 UAS-luciferase, luminescence, 20 h | Potency, µM (series often up to 53.6 µM), for the others: top-dose activity, negative = inhibition, actives largely listed as inhibitors | actives 3.5% (n = 310,000) | AID 2546, 2010;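 further: Gal4-VP16 expression switched on by copper sulfate through the metallothionein promoter; potency means the concentration at half of the fitted maximal effect; nearly all actives have a fitted effect of over 50% in size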
# Starred values were filed as active, the others as inactive; ? = inconclusive; . = no result shown; [ ] = dose if it differs, or a comment. Unless noted, the call rests on the fitted dose curve; in most records, active means well fitted curve in the direction sought with a large enough effect; inconclusive means small, poorly fitted or top-dose-only effect, or another doubt; inactive means no such curve, though single readings can be large; an effect the other way counts as inactive or inconclusive. On the % scale 0 is the no-effect control and ±100 the full control effect.
SMILES,ELG1 repair inh,RORgamma inh,FBPA coupling cs,TSHR antag,VP16 counter
CC(C)C[C@H](NC(=O)c1nc[nH]c1C(=O)N[C@@H](CCCCN)C(=O)OC(C)(C)C)C(=O)OC(C)(C)C,12.9%,.,.,-4.7,.
COc1ccc(NC(=O)COC(=O)c2c3c(nc4ccccc24)CCCC3)cc1,16.4µM*,-5.7%,-2.1,-34.0,-5.8%
CNC(=S)Nc1sc2c(c1C(=O)OC)CCC2,4.9%,1.26µM*,5.4,-2.1,?
CCC(C(=O)OCC(=O)NC1CCS(=O)(=O)C1)c1ccccc1 (stereo not drawn),?,.,.,6.1,.
C/C=C(\C)C(=O)OC1CC(C)(C)C[C@H]2C3=CC[C@@H]4[C@@]5(C)CCC(O[C@@H]6O[C@@H](C(=O)O)[C@@H](O)C(O[C@@H]7OC[C@H](O)[C@@H](O)[C@@H]7O[C@@H]7OC(CO)C(O)[C@@H](O)[C@@H]7O)C6O[C@@H]6OC(CO)C(O)C(O)C6O)[C@@](C)(CO)[C@@H]5CC[C@]4(C)[C@]3(C)CC(O)[C@@]12CO (stereo partly drawn),-2.5%,.,.,4.7,.
NCCC[C@@H](CC(=O)N[C@@H]1CCCC[C@H]1C(=O)N[C@H](CC(=O)N[C@@H](CCC(=O)O)CC(=O)O)Cc1c[nH]c2ccccc12)NC(=O)C[C@H](Cc1ccccc1)NC(=O)[C@@H]1CCCC[C@H]1N,.,9.4%,-0.1,.,7.6%
CC(C)C[C@H](NC(=O)c1nc[nH]c1C(=O)N1CCN(c2ccccc2)CC1)C(=O)OCc1ccccc1,-0.1%,5.01µM*,7.1,1.0,?
C[C@H]1CN([C@@H](C)CO)C(=O)c2cccc(NC(=O)C3CC3)c2O[C@H]1CN(C)Cc1ccncc1,?,.,.,-7.7,.
COCc1nnc(NC(=O)c2ccc(S(=O)(=O)N(CC(C)C)CC(C)C)cc2)o1,?,0.631µM*,14.4,26.6,2.51µM*
Cc1cc(-c2nnc(SCC(=O)Nc3nc(-c4ccc(Cl)cc4)cs3)o2)no1,2.2%,14.1µM*,2.8,-2.7,?
CN(C)Cc1c(C(=O)N/N=C/CCc2ccccc2)nnn1-c1nonc1N,?,-9.6%,-2.0,8.6,4.1%
Fc1ccc(CNC(=S)NC2CCCCCC2)cc1,?,6.31µM*,-1.2,-11.9,11.2µM*
O=c1oc2ccccc2nc1/C=C(\O)c1ccccc1,-10.3%,-21.4%,2.9,-2.4,2.9%
Cc1ccnc(N/C=C/C(=O)c2ccc(Br)cc2)c1,?,?,-0.6,-18.5,?
Cc1cc(SCC(=O)NCCC2=CCCCC2)nc2ccccc12,?,?,-19.0,-6.2,6.31µM*
N#Cc1ccc(CN2CCC3(CC2)CCN(C(=O)c2cccc(F)c2)CC3)cc1,.,-12.7%,0.5,.,-0.8%
O=C1c2cccc3c([N+](=O)[O-])ccc(c23)C(=O)N1c1nccs1,?,5.62µM*,-10.7,-30.7,5.01µM*
CC(=O)NC(c1ccc(C(C)C)cc1)c1ccc2cccnc2c1O (stereo not drawn),?,3.55µM*,2.5,-8.1,2.82µM*
COc1ccc(-c2cc(=O)oc3cc(OC(=O)C4CCCCC4)c(Cl)cc23)cc1,3.26µM*,-0.5%,4.0,2.4,1.4%
Cc1cccc(CNc2ncncc2-c2ccccc2C)c1,.,-9.2%,1.6,.,-4.3%
Cc1ccccc1OCCNC(=S)Nc1ccccc1,-14.8%,3.16µM*,.,-23.1,5.62µM*
O=C(Nc1nc2ccc(F)cc2s1)c1ccccn1,?,0.708µM*,-7.1,-6.2,1.58µM*
O=C(CSc1nnc(CNC(=O)c2ccccc2F)o1)NC1CCCCC1,4.2%,-10.5%,.,16.7,2.7%
Cc1ccc(C(=O)CC(=O)c2ccccc2C)c(O)c1,-11.4%,3.55µM*,0.5,1.1,5.62µM*
COc1ccc(COC(=O)Nc2cn(C)nc2C(F)(F)F)cc1,1.1%,?,0.5,-6.2,-13.5%
SMILES,ELG1 repair inh,RORgamma inh,FBPA coupling cs,TSHR antag,VP16 counter
O=C(CNC(=O)c1ccccc1F)c1ccccc1,?,11.2µM*,0.8,-1.3,?
Cc1[nH]c2c(C)cccc2c(=O)c1CN1CCCCCC1,-2.2%,-18.4%,2.1,4.8,7.8%
CCOC(=O)OCC1OC(CCc2ccccc2)CCC1Oc1ccc(OC)cc1 (stereo not drawn),.,-0.2%[10 µM],2.1,.,3.9%[10 µM]
Cc1ccccc1NC(=S)N(CCN1CCCCCC1)Cc1cccs1,-10.5%,10µM*,2.7,19.0,?
COc1cccc(/C=C2\Sc3ccc(C(=O)NCc4cccnc4)cc3N(C)C2=O)c1,?,20.6%,0.0,-17.1,-18.9%
COc1ccc(C(=O)Nc2nc3ccccc3[nH]2)cc1OC,?,11.2µM*,0.4,-9.2,10µM*

# Assay outcomes: PubChem, National Center for Advancing Translational Sciences (NCATS)
